Here are results for 96 molecules from PubChem BioAssay AID1851 (National Center for Advancing Translational Sciences (NCATS), 2009).

About 5,100 (32%) of roughly 16,000 compounds were called active. Roughly 25% stayed inconclusive and do not appear here. This is one part of the list. A number with no mark means an inactive call. Calls follow the shape of the dose curve; as a rule, active = well fitted curve in the direction sought with a large enough effect; inconclusive = small, poorly fitted or top-dose-only effect, or effect the other way; inactive = no such curve, though single readings can be large or run the other way.
% is scaled to controls: 0 for no effect and ±100 for the full control effect.

The target in this assay is Cytochrome P450 3A4 (Homo sapiens) (UniProt P08684). Kind of assay: Cytochrome panel assay with activity outcomes. Conditions: recombinant CYP, pro-luciferin dealkylation, luminescence, p450-cyp3a4; series mostly up to 57.1 µM; activity, negative = inhibition: at the top concentration.
Cytochrome P450 3A4 (Homo sapiens), sequence (P08684 whole entry, looked up): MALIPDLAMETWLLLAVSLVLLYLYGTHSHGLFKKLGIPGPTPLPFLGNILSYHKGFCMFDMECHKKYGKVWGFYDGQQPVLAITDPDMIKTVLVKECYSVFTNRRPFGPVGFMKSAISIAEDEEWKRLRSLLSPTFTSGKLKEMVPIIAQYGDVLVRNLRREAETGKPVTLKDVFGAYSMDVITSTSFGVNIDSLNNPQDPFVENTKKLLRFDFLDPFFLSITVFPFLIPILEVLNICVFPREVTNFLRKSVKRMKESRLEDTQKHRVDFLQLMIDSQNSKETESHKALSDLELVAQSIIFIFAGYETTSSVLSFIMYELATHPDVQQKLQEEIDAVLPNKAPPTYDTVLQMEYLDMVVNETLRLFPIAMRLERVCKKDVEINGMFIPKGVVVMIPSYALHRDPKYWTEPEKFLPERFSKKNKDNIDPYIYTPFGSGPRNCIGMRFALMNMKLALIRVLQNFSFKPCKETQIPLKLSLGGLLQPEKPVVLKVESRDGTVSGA
Turning to `O=C1Nc2ccccc2C1=Nc1ccc(S(=O)(=O)Nc2nccs2)cc1`, the activity, negative = inhibition is -1.93% [at 11.4 µM].

As for `C[C@]1(OC(=O)/C=C\c2ccccc2)C[C@@H](O)[C@@]2(O)C=CO[C@@H](O[C@H]3O[C@@H](CO)[C@@H](O)[C@@H](O)[C@@H]3O)[C@H]21`, the activity, negative = inhibition is 9.79% [at 25.6 µM].

For the molecule `COc1ccc(C)cc1NC(=O)c1cc2cc3ccc(C)cc3nc2o1`, the “activity, negative = inhibition” value was -12.1%.

As to `O=C(O)CC[C@@H](NC(=O)c1ccccc1C(=O)O)C(=O)O`, the “activity, negative = inhibition” value was 2%. For the molecule `COc1ccc(C(C(=O)Nc2ccc(F)cc2)N(C(=O)Cn2nnc3ccccc32)C2CC2)cc1` (stereo unspecified), the concentration at half-maximal activity (AC50) was 3.55 µM (active).

As for `C#CCn1c(=O)c2c(ncn2C)n(C)c1=O`, the “activity, negative = inhibition” value is -5.18%.

Turning to `CCCC/C=C/C(NC(=O)C(C)(C)C)c1ccccc1` (stereo unspecified), the half-maximal activity concentration (AC50) was 25.1 µM (active).

As for `Cc1ccc(CNC(=O)C2CC(c3ccccc3[N+](=O)[O-])=NO2)o1` (stereo unspecified), the “activity, negative = inhibition” value was -23.2%.

As to `CC(C)CCN1C(=O)c2ccc(-c3nc4ccccc4c(=O)o3)cc2C1=O`, the activity, negative = inhibition was -5.78% [at 11.4 µM].

In the case of `Cc1ccc2c(c1)N(CCC(=O)NCc1ccc3c(c1)OCO3)C(=O)CO2`, the AC50 was 0.112 µM (active).

As to `CCOC(=O)N1CCC(NC(=O)C2CCN(S(=O)(=O)N3CCCC3)CC2)CC1`, the “activity, negative = inhibition” value is -7.25%.

Turning to `CN(C)CCN(c1ccccn1)c1ccccn1`, the activity, negative = inhibition was -13.9% [at 11.4 µM].

For `CCCC1C(=O)N(c2ccccc2)C1c1ccccc1` (stereo unspecified), the activity, negative = inhibition was 1.96% [at 2.29 µM].

Turning to `COc1ccc(CCNC(=O)C2CCN(S(=O)(=O)c3cccc4nsnc34)CC2)cc1OC`, the concentration at half-maximal activity (AC50) was 3.98 µM (active).

Regarding `CN(NC(=O)NN)c1ncc(C(F)(F)F)cc1Cl`, the AC50 was 14.1 µM (active).

With `COc1ncc2nc(-c3ccc(F)cc3)c(=O)n(C)c2n1`, the half-maximal activity concentration (AC50) was 20 µM (active).

As to `S=C(S)NCCCn1ccnc1`, the AC50 is 1.58 µM (active).

As to `CCC(C)(C)n1nnnc1C(c1cc2cc3c(cc2[nH]c1=O)OCO3)N1CCCCC1` (stereo unspecified), the concentration at half-maximal activity (AC50) was 1.58 µM (active).

For `C[C@@H](CCCCC(=O)Nc1ccc(C(F)(F)F)cc1)NCCc1cnc[nH]1`, the AC50 was 5.01 µM (active).

With `CC(=O)CSc1nnc(Cc2ccc([N+](=O)[O-])cc2)o1`, the activity, negative = inhibition was 7.56% [at 2.29 µM].

In the case of `CC(/C=C1\N=C(SCc2ccccc2Cl)SC1=O)=C\c1ccccc1`, the AC50 was 14.1 µM (active).

Turning to `O=C(O)Cc1ccc2ocnc2c1`, the “activity, negative = inhibition” value was 10.5%.

`CSc1nc(C)cc(Nc2ccc(O)c(CN3CCOCC3)c2)n1`: the activity, negative = inhibition was 0.709% [at 11.4 µM].

Take `CCc1ccc(NC(=O)Cn2nc(C(F)(F)F)c3c2CCC3)cc1`: the AC50 is 12.6 µM (active).

With `Cc1cccc(NC(=O)CC2Nc3cccc4cccc(c34)NC2=O)c1` (stereo unspecified), the AC50 is 2.51 µM (active).

`CCOC(=O)c1[nH]c2ccc(Cl)cc2c1-c1ccccc1`: the “activity, negative = inhibition” value was 18.9%.

`CC1CCC2(CC1)N=C(N)Nc1nc3ccccc3n12` (stereo unspecified): the “activity, negative = inhibition” value was -19.5%.

Take `CCCc1nnc(NC(=O)CCC(=O)NCc2ccccc2OC)s1`: the activity, negative = inhibition is 2.33% [at 2.29 µM].

For `NCCC(=O)NCCc1cnc[nH]1`, the activity, negative = inhibition was -7.06% [at 25.6 µM].

Consider `Nc1c(-c2ccccc2)cnn1-c1cccc([N+](=O)[O-])c1`, for which the AC50 was 14.1 µM (active).

For the molecule `Cc1nc2cnc(N3CCOCC3)nc2n(C)c1=O`, the “activity, negative = inhibition” value is -3.9%.

Regarding `Cc1ccc(C(=O)N/C(=C/C=C/c2ccccc2)C(=O)NCc2ccco2)cc1`, the half-maximal activity concentration (AC50) was 5.01 µM (active).

For `CCOC(=O)C1=C(C)NC2=C(C(=O)C(C(=O)OCC)C(c3ccc(OC)cc3)C2)C1c1ccccn1` (stereo unspecified), the activity, negative = inhibition is -13.7% [at 2.29 µM].

With `O=C(NCC1CCCO1)C(c1cccnc1)N(C(=O)Cc1cccs1)c1cccnc1` (stereo unspecified), the “activity, negative = inhibition” value was -17.2% [at 2.29 µM].

Regarding `O=C(NCc1ccccc1)C(c1ccc(F)cc1)N(Cc1ccco1)C(=O)c1ccccn1` (stereo unspecified), the half-maximal activity concentration (AC50) was 2.24 µM (active).

Turning to `COCC1C2CC[C@H]3C(OCc4ccc(OC)cc4)OC[C@]4(C)[C@H]3C2=C(CN4C(=O)OC(C)(C)C)[C@H](C)C1COC` (stereo partly specified), the AC50 is 1.58 µM (active).

In the case of `CC(C)c1nc2oc3ccccc3c(=O)c2c(=O)n1-c1ccccc1`, the “activity, negative = inhibition” value is 26.1%.

As for `COc1cccc(CNC(=O)CCNC(=O)Cn2ccc3ccccc3c2=O)c1`, the half-maximal activity concentration (AC50) is 14.1 µM (active).

For the molecule `CN(C)Cc1ccccc1-c1ccc2ncnc(NCc3ccccc3)c2c1`, the half-maximal activity concentration (AC50) is 15.8 µM (active).

On to `Cc1ccc(S(=O)(=O)Oc2ccc(C3C4=C(CCCC4=O)OC4=C3C(=O)CCC4)cc2)cc1`, for which the AC50 is 6.31 µM (active).

Turning to `O=C(O)CNC(=O)[C@@H](CS)Cc1ccccc1`, the “activity, negative = inhibition” value was 0.949%.

In the case of `CNc1nc(-c2ccoc2)nc2ccccc12`, the AC50 was 15.8 µM (active).

Turning to `O=C(O)[C@H]1C[C@@H](CP(=O)(O)O)CCN1`, the “activity, negative = inhibition” value was 8.39%.

Take `COc1ccc(N2CCC(CNC(=O)Nc3ccc(OC)cc3OC)C2)cc1` (stereo unspecified): the AC50 was 7.08 µM (active).

As to `COc1ccc2[nH]cc(CCNc3ncncc3-c3ccccc3C)c2c1`, the half-maximal activity concentration (AC50) is 0.316 µM (active).

With `O=C(O)[C@H](Cc1cc(I)c(O)c(I)c1)C1CCCCC1`, the activity, negative = inhibition was -12.6% [at 11.4 µM].

Regarding `COCCCNC(=O)C(=O)N/N=C/c1ccc(OCC(=O)Nc2cccc(Cl)c2C)c(OC)c1`, the activity, negative = inhibition was 7.9% [at 2.29 µM].

On to `COc1ccccc1-c1cc(C(=O)Nc2cc(C)n(Cc3ccc(Cl)cc3)n2)no1`, for which the AC50 is 15.8 µM (active).

Consider `CN(C)C(=O)c1ccc(-c2nc(Nc3ccncc3)c3ccccc3n2)cc1`, for which the concentration at half-maximal activity (AC50) is 15.8 µM (active).

Regarding `Cc1ccc(-n2c(SCC(=O)NCc3ccco3)nc3sc4c(c3c2=O)CC(C)(C)SC4)cc1`, the AC50 was 2 µM (active).

As to `CS(=O)(=O)N1N=C(c2ccc(Br)cc2)CC1c1ccc2c(c1)OCO2` (stereo unspecified), the AC50 was 1.78 µM (active).

As to `N#CCCn1nnc2ccccc21`, the “activity, negative = inhibition” value was -10.8%.

Regarding `O=C(Nc1ccccc1Cl)c1ccccc1Cl`, the “activity, negative = inhibition” value was 1.04%.

On to `CN(c1ccc(C(=O)NCC2CCCO2)cc1)S(=O)(=O)c1ccccc1` (stereo unspecified), for which the “activity, negative = inhibition” value is 10.5%.

Turning to `Cc1[nH]n2c(=O)c3c(nc2c1-c1cccc2ccccc12)CCC3`, the “activity, negative = inhibition” value was -9.59%.

Turning to `O=C(NCCc1ccc(Cl)cc1)C1CCN(S(=O)(=O)N2CCC3(CC2)OCCO3)CC1`, the half-maximal activity concentration (AC50) is 3.55 µM (active).

As for `c1cncc(CNc2ncn[nH]2)c1`, the activity, negative = inhibition was -14.4% [at 11.4 µM].

Take `O=C(c1cc(-c2ccco2)on1)N1CCOCC1`: the “activity, negative = inhibition” value was -7.73%.

For the molecule `Cc1cc(N)n(-c2ccc3ccccc3c2)n1`, the AC50 was 28.2 µM (active).

Take `CN(C)CCN1C(=O)C(O)=C(C(=O)c2cc3ccccc3o2)C1c1ccccn1` (stereo unspecified): the “activity, negative = inhibition” value was -4.62%.

Regarding `Cc1c(C(c2cccc([N+](=O)[O-])c2O)c2c(C)n(C)n(-c3ccccc3)c2=O)c(=O)n(-c2ccccc2)n1C`, the “activity, negative = inhibition” value is -21.7%.

Usually AC50 stands for the concentration giving half of the maximal activity seen.

Consider `O=S(=O)(c1ccccc1)N1CCC2(CC1)CN(Cc1nccs1)C2`, for which the “activity, negative = inhibition” value was 22.3%.

As for `COc1ccc2[nH]cc(CCNc3ncncc3-c3c(C)noc3C)c2c1`, the AC50 is 0.794 µM (active).

Take `Cc1nc(-c2cccnc2)sc1C(=O)Nc1ccc(F)cc1F`: the AC50 was 15.8 µM (active).

In the case of `C[C@H]1/C=C\CC(=O)OC[C@H](C)C(=O)N2CCC[C@@H]2C(=O)OC1`, the activity, negative = inhibition was -17.6% [at 11.4 µM].

As for `O=C1c2cccc3c(Cl)ccc(c23)C(=O)N1O`, the activity, negative = inhibition is -15% [at 11.4 µM].

`O=C(Nc1cc(C(=O)Nc2ccc(S(=O)(=O)O)cc2S(=O)(=O)O)cc(C(=O)Nc2ccc(S(=O)(=O)O)cc2S(=O)(=O)O)c1)Nc1cc(C(=O)Nc2ccc(S(=O)(=O)O)cc2S(=O)(=O)O)cc(C(=O)Nc2ccc(S(=O)(=O)O)cc2S(=O)(=O)O)c1`: the “activity, negative = inhibition” value is -3.85%.

Regarding `Clc1ccc(-n2nnnc2CN2CCOCC2)cc1`, the “activity, negative = inhibition” value is -2.71%.

As to `CCC(=O)Nc1ccc(C(=O)OCC(=O)c2ccc(C)c([N+](=O)[O-])c2)cc1`, the AC50 was 7.94 µM (active).

Regarding `Cc1ccc(N2C(=O)C(Cl)=C(NCc3ccccc3)C2=O)c(C)c1`, the “activity, negative = inhibition” value is -82.7%.

As to `CCn1c(C)c(/C=N/Nc2nc3ccccc3s2)c2ccccc21`, the AC50 is 8.91 µM (active).

With `Cc1ccc(=O)n(-c2ccccc2)c1`, the “activity, negative = inhibition” value was -17.9%.

`CCCNc1c(F)c(F)c2c(C)c3ccccc3nc2c1F`: the concentration at half-maximal activity (AC50) was 6.31 µM (active).

`CCCCc1n[nH]c2c1/C(=N/O)CC(c1ccccc1)C2` (stereo unspecified): the AC50 is 12.6 µM (active).

For the molecule `Cc1cc(C)nc(NC(=O)c2cccc([N+](=O)[O-])c2C)n1`, the “activity, negative = inhibition” value was -28.1%.

As for `O=S(Cc1ccccc1)CC(O)(c1ccccc1)c1ccccc1` (stereo unspecified), the “activity, negative = inhibition” value was 19.2%.

In the case of `O=C(O)c1[nH]c2c([N+](=O)[O-])cc([N+](=O)[O-])cc2c1C(=O)O`, the activity, negative = inhibition is 3.73% [at 11.4 µM].

Turning to `NCCSc1nc(-c2ccccc2)c(-c2ccccc2)o1`, the activity, negative = inhibition is -23.1% [at 11.4 µM].

For `C[C@@H]1C(=O)N(C)C(=O)c2nc[nH]c21`, the “activity, negative = inhibition” value was -3.89%.

Take `CC(=O)N1c2ccc(S(=O)(=O)CCC(=O)O)cc2CC1C` (stereo unspecified): the “activity, negative = inhibition” value was -7.01%.

Take `O=C(Cn1c(SCC(=O)N2CCc3ccccc3C2)nc2ccccc21)NC1CCCC1`: the concentration at half-maximal activity (AC50) was 3.55 µM (active).

Consider `O=C(c1sc2ccccc2c1Cl)N1CCN(c2ccc(F)cc2)CC1`, for which the half-maximal activity concentration (AC50) is 14.1 µM (active).

As to `COc1ccc(C(=O)NNC(=O)CSc2nnc(COc3ccc4ccccc4c3)n2C)cc1`, the AC50 is 0.501 µM (active).

In the case of `CC(=O)OC[C@@H]1O[C@H](C/C=N\O[C@@H](C)c2cn([C@H]3COC[C@H]3O)nn2)C=C[C@@H]1OC(C)=O`, the activity, negative = inhibition is -11.8% [at 11.4 µM].

For `Cc1ccc(C2CC2C(=O)NN)cc1` (stereo unspecified), the half-maximal activity concentration (AC50) was 7.94 µM (active).

For the molecule `O=C(Nc1nn[nH]n1)c1nc(-c2ccccc2)cc(=O)[nH]1`, the activity, negative = inhibition is -3.85% [at 11.4 µM].

For `CN(C)c1nc(-c2cccnc2)nc2ccccc12`, the concentration at half-maximal activity (AC50) was 7.94 µM (active).

With `C[N@+]1(CCC(=O)c2ccccc2)CC[C@H]2CC[C@H](C2)C1`, the activity, negative = inhibition is -5.07% [at 11.4 µM].

Regarding `O=C(c1cnccn1)N1CCC[C@@]2(CCN(c3ccncc3)C2)C1`, the AC50 is 3.16 µM (active).

For the molecule `CN(C)CCCO[C@H]1[C@H]([C@H](O)CO)O[C@H]2OC(C)(C)O[C@@H]21`, the “activity, negative = inhibition” value is -7.33%.

For `Cc1ccc(C(=O)NCCCN2CCOCC2)cc1N1CCCC1=O`, the “activity, negative = inhibition” value was 15.8%.

Regarding `CCOc1ccc(/C=C/C2=Cc3c(sc(NC(=O)CSc4n[nH]c(N)n4)c3C#N)C(C)(C)C2)cc1`, the half-maximal activity concentration (AC50) is 15.8 µM (active).

For the molecule `Cc1noc(C)c1-c1cc(N(C)Cc2ccco2)ncn1`, the “activity, negative = inhibition” value was -29.1%.

On to `Cc1cnc(CNc2ncncc2-c2ccc3c(c2)OCO3)cn1`, for which the AC50 is 1.58 µM (active).

Take `N#Cc1c[nH]n2c(=O)c3c(nc12)CCCC3`: the “activity, negative = inhibition” value is 4.63%.

As for `CCN(CC)C(=O)CSc1nnc(-c2ccco2)n1N`, the “activity, negative = inhibition” value was -0.344%.
